# From ChEMBL document CHEMBL1961873, “Compounds: GSK PKIS; Assays: Nanosyn kinase panel” (2012)
# Target: T1, Serine/threonine-protein kinase Nek9 (Homo sapiens) (UniProt Q8TD19)
# T1 sequence (whole entry): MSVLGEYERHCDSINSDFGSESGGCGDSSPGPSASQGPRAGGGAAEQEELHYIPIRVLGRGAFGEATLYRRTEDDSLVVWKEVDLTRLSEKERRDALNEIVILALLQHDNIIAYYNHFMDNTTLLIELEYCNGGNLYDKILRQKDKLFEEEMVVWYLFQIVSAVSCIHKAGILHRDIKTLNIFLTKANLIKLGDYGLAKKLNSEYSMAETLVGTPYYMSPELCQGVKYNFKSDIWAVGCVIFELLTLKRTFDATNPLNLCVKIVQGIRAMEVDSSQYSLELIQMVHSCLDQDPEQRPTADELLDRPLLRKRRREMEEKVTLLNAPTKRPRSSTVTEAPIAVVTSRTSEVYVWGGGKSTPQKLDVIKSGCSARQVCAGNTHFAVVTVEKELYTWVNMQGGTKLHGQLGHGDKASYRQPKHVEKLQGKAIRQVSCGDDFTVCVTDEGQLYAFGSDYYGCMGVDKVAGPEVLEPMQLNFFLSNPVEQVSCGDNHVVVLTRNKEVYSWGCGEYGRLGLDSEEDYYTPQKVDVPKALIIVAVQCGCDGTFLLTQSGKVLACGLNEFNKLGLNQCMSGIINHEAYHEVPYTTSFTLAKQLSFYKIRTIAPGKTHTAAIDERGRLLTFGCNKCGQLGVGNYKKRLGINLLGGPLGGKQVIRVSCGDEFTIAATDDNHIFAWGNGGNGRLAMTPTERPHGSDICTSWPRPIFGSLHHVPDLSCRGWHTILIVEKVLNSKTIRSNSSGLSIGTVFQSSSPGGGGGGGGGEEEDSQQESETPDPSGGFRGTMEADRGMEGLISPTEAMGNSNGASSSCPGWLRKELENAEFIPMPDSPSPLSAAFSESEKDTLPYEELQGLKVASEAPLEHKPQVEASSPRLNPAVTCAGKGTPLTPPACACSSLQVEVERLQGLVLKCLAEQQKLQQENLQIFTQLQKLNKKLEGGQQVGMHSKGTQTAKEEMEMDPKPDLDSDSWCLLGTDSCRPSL
# Settings: at 0.1 µM
# 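Further: reported value is the mean percent inhibition of NEK9.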
row,Structure (SMILES),inhibition [%]
1,CCS(=O)(=O)c1ccc(OC)c(Nc2ncc(-c3cccc(OC)c3)o2)c1,4.19
2,CCn1c(-c2nonc2N)nc2c(C#CC(C)(C)O)nc(OCCNC)cc21,7.21
3,CN1CCN(C(=O)c2ccc(NC(=O)Nc3ccc(N(C)c4ccnc(Nc5ccc(CS(C)(=O)=O)cc5)n4)cc3)cc2)CC1,6.54
4,CC(C)c1ccc(Nc2nccc(-c3cnn4ncccc34)n2)cc1,11.3
5,N#Cc1cccc(Nc2nccc(-c3cnn4ncccc34)n2)c1,7
6,c1ccc(Cc2nc3ccc(Nc4ncnc5ccccc45)cc3[nH]2)cc1,7.36
7,Cc1ccc(C(=O)NC2CC2)cc1-c1ccc2[nH]ncc2c1,0.32
8,COC(=O)Nc1nc2cc(Oc3ccc(NC(=O)Nc4cccc(Br)c4)cc3)ccc2[nH]1,7.82
9,NC(=O)c1sc(-n2cnc3ccccc32)cc1OCc1ccccc1Br,8.49
10,c1ccc(Nc2ncc(-c3ccccc3)o2)cc1,12.2
11,CCCN1CCCC(c2ccc(Nc3nc(Nc4cc(F)ccc4C(N)=O)c4cc[nH]c4n3)c(OC)c2)C1 (stereo not drawn),9.57
12,Nc1ccc(C#Cc2cncnc2Nc2ccc(OCc3cccc(F)c3)c(Cl)c2)cc1,3.62
13,CN(C)C(=O)O[C@H]1CN[C@H](C#Cc2cc3ncnc(Nc4ccc(OCc5cccc(F)c5)c(Cl)c4)c3s2)C1,7.4
14,O=C1Nc2ccc(-c3cccnc3)cc2C1=Cc1cc(Br)c(O)c(Br)c1,6.61
15,CS(=O)(=O)Nc1cccc(-c2ccc3c(NC(=O)C4CC4)n[nH]c3c2)c1,2.01
16,CCS(=O)(=O)c1ccc(OC)c(Nc2nccc(N(C)c3ccc4c(C)n[nH]c4c3)n2)c1,3.29
17,COc1cccc(-n2ncc3c(N/N=C/c4ccc(S(C)(=O)=O)cc4)ncnc32)c1,4.38

row,Structure (SMILES),inhibition [%]
1,Cc1ccc2c(-c3ccnc(Nc4cccc(C(F)(F)F)c4)n3)c(-c3ccccc3)nn2n1,8.93
2,Cc1ccc2c(-c3ccnc(Nc4ccc5c(c4)OCCO5)n3)c(-c3ccc(C(F)(F)F)cc3)nn2n1,1.38
3,NS(=O)(=O)c1ccc(-c2cc3ccncc3cc2OCc2ccccc2)cc1,9.27
4,COc1ccc2ncnc(Nc3ccc(OCc4ccccc4)cc3)c2c1,-0.31
5,CCn1c(-c2nonc2N)nc2ccc(F)cc21,5.14
6,N#Cc1c(NC(=O)c2ccccc2F)sc2c1CCCC2,-2.9
7,COc1cccc(-n2nc(C)c3c(N/N=C(\C)c4ccncc4)ncnc32)c1,4.23
8,OCc1ccc(-c2nc(-c3ccccn3)c(-c3ccc4c(c3)OCO4)[nH]2)cc1,5.12
9,CCOc1nccc2c1nc(-c1nonc1N)n2CC,6.44
10,NS(=O)(=O)c1ccc(N/N=C2\C(=O)Nc3ccc(Cl)cc32)cc1,7.35
11,Cc1ccc(O)cc1Nc1ccnc2ccc(S(C)(=O)=O)cc12,4.3
12,COC(=O)c1ccc2c(c1)C(=Cc1cc(Br)c(O)c(Br)c1)C(=O)N2,6.38
13,[O-][S+]1CCN(Cc2ccc(-c3ccc4ncnc(Nc5ccc(OCc6ccccc6)c(Cl)c5)c4c3)o2)CC1,0.79
14,COc1cccc(-n2ncc3c(N/N=C/c4ccc(C)cc4)ncnc32)c1,9.27
15,O=S(=O)(CCOCc1ccc(-c2ccc3ncnc(Nc4ccc(OCc5cccc(F)c5)c(Cl)c4)c3c2)o1)c1ccccc1,5
16,COc1cc(/C=N/Nc2ncnc3c2cnn3C(C)C)ccc1O,-0.27
